We go through 15 compounds from PubChem BioAssay.

Values without a mark were called inactive. The rule behind the calls is not given here.

The subject of the assay is Aerobactin synthetase IucA (Klebsiella pneumoniae hvKP1). The experiment in a line: IucA enzyme inhibition, primary screen, biochemical, Spectrum library (AID 1346200).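 Note: 100% = wells without compound and 0% = wells lacking enzyme.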 The settings on record: malachite green pyrophosphate, A620, at 8 µM, active compounds read low.
`c1coc(CNc2ncnc3nc[nH]c23)c1`: the activity remaining was 116%. On to `Cc1noc(NS(=O)(=O)c2ccc(N)cc2)c1C`, for which the activity remaining is 117%. In the case of `O=C1OC(c2ccc(O)cc2)(c2ccc(O)cc2)c2ccccc21` it was 115%; in that of `Cc1cc(-n2c(=O)[nH]c(=O)n(C)c2=O)ccc1Oc1ccc(SC(F)(F)F)cc1`, 109%; in that of `O=C(Cc1ccccc1)NO`, 109%.

Turning to `CCCCCCCCCCCCCCCCOP(=O)([O-])OCC[N+](C)(C)C`, the activity remaining is 128%. In the case of `Nc1ccc(S(=O)(=O)NC(=O)c2ccccc2)cc1` it was 109%; in that of `COc1ccc(C[C@H](N)C(=O)N[C@@H]2[C@@H](CO)OC(n3cnc4c(N(C)C)ncnc43)[C@@H]2O)cc1` (stereo not given in full), 87.5%. In the case of `NC[C@@H]1O[C@H](O[C@@H]2[C@@H](CO)OC(O[C@@H]3[C@@H](O)[C@H](N)C[C@H](N)[C@H]3OC3O[C@H](CN)[C@@H](O)[C@H](O)[C@H]3N)[C@@H]2O)[C@H](N)[C@@H](O)[C@@H]1O` (stereo not given in full) it was 99.1%; in that of `COc1cc(O)cc(OC)c1OC`, 104%. In the case of `CC(C)c1c(O)ccc2c1CCC1[C@@](C)(C=O)CCC[C@]21C` (stereo not given in full) it was 99.8%; in that of `CC(C(=O)O)c1ccc(N2Cc3ccccc3C2=O)cc1` (stereo not given), 103%; in that of `Cc1c(Nc2ncccc2C(=O)O)cccc1C(F)(F)F`, 117%.

On to `CC(C)CCCC(C)C1CCC2C3CC[C@H]4C[C@@H](O)CC[C@]4(C)C3CC[C@]12C` (stereo not given in full), for which the activity remaining is 109%. In the case of `CC(C)(Sc1cc(C(C)(C)C)c(O)c(C(C)(C)C)c1)Sc1cc(C(C)(C)C)c(O)c(C(C)(C)C)c1` it was 89.7%.
